Source: PubChem (National Center for Advancing Translational Sciences (NCATS))
Most compounds without a hit are left out; they make up all but 4.8% or so of the library.
USP2a inh: inhibitors of human ubiquitin-specific protease USP2a; O75604; USP2 core, Ub-CHOP2 coupled fluorogenic reporter, 485/531; Potency, µM (titrated, usually from 38.3 µM), hits mostly inhibitors; actives 0.01% (n = 330,000)
Target sequence (O75604 whole entry, looked up): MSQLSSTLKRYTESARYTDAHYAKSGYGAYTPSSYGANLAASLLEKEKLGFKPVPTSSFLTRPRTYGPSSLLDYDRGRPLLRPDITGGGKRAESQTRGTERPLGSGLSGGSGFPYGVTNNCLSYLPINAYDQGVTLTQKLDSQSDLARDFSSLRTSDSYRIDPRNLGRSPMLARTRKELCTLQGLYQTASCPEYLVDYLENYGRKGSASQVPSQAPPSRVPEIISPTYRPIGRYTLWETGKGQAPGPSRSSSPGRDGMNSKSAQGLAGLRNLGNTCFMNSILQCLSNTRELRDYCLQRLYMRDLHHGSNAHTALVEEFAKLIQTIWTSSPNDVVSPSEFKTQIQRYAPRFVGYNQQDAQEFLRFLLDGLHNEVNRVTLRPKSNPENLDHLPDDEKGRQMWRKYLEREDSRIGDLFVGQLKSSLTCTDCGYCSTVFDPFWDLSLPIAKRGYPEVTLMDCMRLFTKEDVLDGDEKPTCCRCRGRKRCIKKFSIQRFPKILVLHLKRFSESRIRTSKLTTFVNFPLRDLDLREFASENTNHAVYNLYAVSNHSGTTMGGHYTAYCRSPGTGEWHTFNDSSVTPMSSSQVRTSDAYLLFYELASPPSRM
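Cell-free coupled assay: 10nM USP2 core preincubated 30min RT with compound in Tris-HCl pH 8.0/CaCl2/CHAPS buffer, then 25nM Ub-CHOP2 and 25nM reporter substrate; fluorescence (Ex 485/Em 531) read after 60min RT, normalized to NEM inhibition, concentration-response curves fitted.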
ATXN viability: viability counter-screen for ATXN expression inhibitors; S2 cells (HEK-293 line with an ATXN2-luciferase reporter) viability, CellTiter-Fluor protease fluorescence, 24 h; Potency, µM (doses to about 56.7 µM), hits mostly cytotoxic; actives 0.49% (n = 400,000); also: nearly all actives have a fitted effect of over 40% in size
IL-1B inflam inh: blocks inflammasome-driven IL-1 beta release; THP-1 LPS/ATP IL-1B secretion, AlphaLISA, 16 h; stronger effect = lower value; activity change, % at 57.5 µM; actives 4.7% (n = 360,000); AID 743279; in the data active = activity change below about -50%; inconclusive = mostly about -30% to -49%
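Secreted IL-1B measured by AlphaLISA bead assay after 16 h compound exposure of THP-1 cells; compounds (final up to 57.5 uM) added 1 h before LPS (250 ng/mL) and ATP (1.25 mM) stimulation; lower signal means less secretion.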
USP1 inh: USP1/UAF1 (human) deubiquitinase inhibition | AID 743255 | Potency, µM (titrated, usually from 57.1 µM), hits mostly inhibitors | actives 0.23% (n = 390,000) | O94782 | recombinant USP1/UAF1, Ub-Rhodamine cleavage fluorescence; also: nearly all actives have a fitted effect of over 60% in size
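USP1/UAF1 complex at 1 nM was preincubated with compound for 15 min at room temperature, then Ub-Rho substrate (150nM final) was added. Fluorescence (480/540 nm) was read kinetically, 6 reads every 60 seconds.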
ATXN2 expr inh: reduces ATXN2 reporter expression in HEK-293 cells | HEK-293 ATXN2-luciferase reporter, luminescence, 24 h | Potency, µM (titrated, usually from 57 µM), usual class: inhibitors | actives 0.72% (n = 360,000) | AID 1745845; also: nearly all actives have a fitted effect of over 55% in size
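ATXN2-luciferase reporter cells (luciferase flanked by upstream and downstream ATXN2 gene portions) were treated 24 h at 37 °C with compounds at up to 57 uM. SteadyGlo luminescence gave expression; GF-AFC fluorescence gave viability.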
Large screens that a line does not name were inactive. Unless noted, calls follow the shape of the dose curve; as a rule, active = well fitted curve in the direction sought with a large enough effect; inconclusive = small, poorly fitted or top-dose-only effect, or another doubt; inactive = no such curve, though single readings can be large; an effect the other way counts as inactive or inconclusive.

O=C(c1c[nH]c(C(=O)C(Cl)(Cl)Cl)c1)c1c(F)cccc1F	IL-1B inflam inh -98.7
COC(=O)c1ccc(OCC2c3cc(OC)c(OC)cc3CCN2C(=O)c2ccco2)cc1 (centres undefined)	IL-1B inflam inh -53, USP1 inh inconclusive
Cc1ccc(NN2C(=O)C=C(c3ccc(Cl)cc3)C2=O)cc1	IL-1B inflam inh -102.5, ATXN2 expr inh 25.1µM (no result: ATXN viability)
COc1ccc(-n2nnnc2C(c2ccccc2)N2CCN(C/C=C/c3ccccc3)CC2)cc1 (centres undefined)	IL-1B inflam inh -55 (no result: USP2a inh, USP1 inh)
COc1ccc(N2CCN(C(=O)c3cc(NC(C)=O)c4c(c3)ncn4CCc3ccccn3)CC2)cc1	none (no result: USP2a inh, IL-1B inflam inh, USP1 inh, ATXN2 expr inh)
COc1ccc(C(=O)C2CCCN(Cc3ccc(C#CCCO)cc3)C2)cc1F (centres undefined)	IL-1B inflam inh -53
COc1ccc(-c2cc3nc4n(c(=O)c3s2)CCC4)cc1	ATXN2 expr inh 5µM
COc1ccc(-c2nc(CN3CCN(c4cc(C)nc(C)c4)CC3)c(C)o2)c2ccccc12	ATXN viability inconclusive, IL-1B inflam inh -105, ATXN2 expr inh 11µM
Cc1ccc2occ(C(c3nnnn3C3CCCC3)N3CCN(C(=O)c4ccco4)CC3)c(=O)c2c1 (centres undefined)	IL-1B inflam inh -64.1
CC(C)COc1ccc(-c2nn(-c3ccccc3)cc2C(=O)Nc2nccs2)cc1	none
COc1ccc(-c2csc(NC(=O)C3CSC4(C)CCC(=O)N34)n2)c(OC)c1 (centres undefined)	IL-1B inflam inh -71
CCN1C(=O)C(CC(=O)Nc2ccc(OC)cc2)N(CCc2ccc(F)cc2)C1=S (centres undefined)	IL-1B inflam inh -64, ATXN2 expr inh inconclusive
N=c1c2c(n(Cc3ccc(Br)cc3)c3c1CCC3)CCCC2	IL-1B inflam inh -81.1, ATXN2 expr inh inconclusive
Cc1cc[n+](CC(=O)c2ccccc2)c2ccccc12	none
Cc1cccc(N2CCN(c3ncnc4onc(C)c34)CC2C)c1 (centres undefined)	none (no result: USP2a inh, ATXN viability, IL-1B inflam inh, ATXN2 expr inh)
O=C1NC[C@H](Cc2ccccc2)N(C[C@@H]2CCCN2C[C@H](Cc2ccc(O)cc2)N2C[C@H](Cc3ccccc3)N(CC3CCCCCC3)C(=O)C2=O)C1=O	ATXN viability inconclusive, IL-1B inflam inh -82.6 (no result: USP2a inh, USP1 inh)
OC(c1ccc(Cl)c(F)c1)c1ncc(-c2ccccc2F)[nH]1 (centres undefined)	none (no result: USP2a inh, USP1 inh)
Cc1ccc(S(=O)(=O)N(C(=O)c2ccco2)c2cc3sc(=O)oc3c3ccccc23)cc1	ATXN viability inconclusive
CCOC(=O)c1nc(Nc2ccc(Nc3ccccc3)cc2)c2ccccc2n1	ATXN viability inconclusive, IL-1B inflam inh -64.8, ATXN2 expr inh inconclusive
CCOC(=O)CNC(=O)Cn1cnc2c(nnn2-c2ccc(OC)cc2)c1=O	none (no result: ATXN2 expr inh)
CC(C)Cn1cnc2c(SCc3ccccc3F)nc(N)nc21	ATXN viability inconclusive (no result: USP2a inh)
Clc1ccc(-c2csc3ncnc(Cl)c23)cc1	IL-1B inflam inh -88.6
CCOC(=O)c1sc(N(Cc2ccccc2)C(=O)CSc2ncn[nH]2)nc1C	IL-1B inflam inh -52
NC1=NC(=O)/C(=C/c2ccc(Br)cc2)S1	none (no result: ATXN viability, ATXN2 expr inh)
Cc1ccc2nc(-c3ccco3)c(CC(C)(C)C)n2c1	ATXN viability 20µM, ATXN2 expr inh inconclusive (no result: USP2a inh, USP1 inh)
CCN1C(=O)C(CC(=O)Nc2ccc(F)cc2)N(Cc2ccc3c(c2)OCO3)C1=S (centres undefined)	IL-1B inflam inh -60
O=C(CSc1nc2ccccc2[nH]1)Nc1nc(-c2cccc(Br)c2)cs1	none
COc1ccccc1CNC(=O)c1cc2c(C)nn(Cc3ccc(F)cc3)c2s1	IL-1B inflam inh -52
COC(=O)c1c(SCC(=O)Nc2cccc(C(F)(F)F)c2)[nH]c2ccccc2c1=O	ATXN2 expr inh inconclusive (no result: USP2a inh, IL-1B inflam inh)
O=C(c1ccc(Br)c(S(=O)(=O)N2CCCCC2)c1)N1CCCCC1	none
Cc1cccn2c(=O)c3cc(C(=O)NCC4CCCO4)c(=N)n(CCN4CCOCC4)c3nc12 (centres undefined)	IL-1B inflam inh -51
CN1C(=O)/C(=C/c2ccccc2Cl)Sc2ccc(C(=O)N3CCCC3)cc21	none (no result: ATXN2 expr inh)
c1ccc(Nc2c(-c3ccco3)nc3ccccn23)cc1	IL-1B inflam inh inconclusive
CCCC(=O)N1CCN(c2ccc(NC(=O)c3ccc([N+](=O)[O-])o3)cc2)CC1	IL-1B inflam inh -109
Cc1ccc(NC(=O)C2CCCN(C(=O)c3cnn(-c4ccccc4)c3-n3cccc3)C2)cc1 (centres undefined)	none (no result: USP2a inh, IL-1B inflam inh)
CCN1CCN(Cc2c3ccccc3cc3ccccc23)CC1	IL-1B inflam inh -86.3
O=C(O)Cn1nncc1-c1ccc(C(F)(F)F)cc1	none (no result: USP2a inh, USP1 inh)
O=S(=O)(c1ccccc1Br)N(Cc1ccccc1)CC(O)COCc1ccccc1 (centres undefined)	ATXN viability inconclusive, IL-1B inflam inh -61
